The structures appear in SMILES notation. Results filed as inconclusive are left out. Unmarked numbers belong to inactive results. Activity calls are given as the source filed them. The call rests on the fitted dose curve; in most records, active means well fitted cell-killing curve with a large enough effect; inconclusive means small, poorly fitted or top-dose-only effect, or effect the other way; inactive means flat fitted curve, though single readings scatter.
On the % scale 0 is the no-effect control and ±100 the full control effect; potency means the concentration at half of the fitted maximal effect.

The test system of the first assay is SKOV3. Put plainly: Primary qHTS to identify gynecologic anti-cancer compounds using libraries of approved drugs and bioactive compounds (AID 1345084). Further: nearly all actives have a fitted effect of over 55% in size. Conditions: Gynecologic cancer cell panel viability, ATPlite luminescence, 48 h; series mostly up to 57.5 µM; activity change, negative = cytotoxicity: at the top concentration. The essentials:
(§1)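 Five-point cytotoxicity, 48 h drug exposure at 37 C, 5% CO2, on cells seeded 16 h beforehand. ATP content read by ATPlite luminescence.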
Consider `CCOC(=O)C1(c2ccccc2)CCN(CCC(C#N)(c2ccccc2)c2ccccc2)CC1`, for which the “activity change, negative = cytotoxicity” value is -3.11%.
On the same count and under the same terms, for `c1ccc(C2CC2)c(OCC2=NCCN2)c1` the value was 1.18%; for `N#CC(C#N)=Cc1ccc(O)c(O)c1`, -18%.
`Clc1ccc(COC(Cn2ccnc2)c2ccc(Cl)cc2Cl)cc1` (centres undefined): the Potency is 28.2 µM (active).
For `C=C1C[C@@H]2[C@H](CC[C@]3(C)C(=O)CC[C@@H]23)[C@@]2(C)C=CC(=O)C=C12`, the “activity change, negative = cytotoxicity” value is -9.45%.
On the same count and under the same terms, the value for `COc1ccc2c(c1OC)CN1CCc3cc4c(cc3C1C2)OCO4` (centres undefined) was -37%.
Turning to `C[C@]12CCC(=O)C(O)=C1CC[C@@H]1[C@@H]2CC[C@]2(C)C(=O)CC[C@@H]12`, the “activity change, negative = cytotoxicity” value is -5.2%.
For the molecule `C=C(C)[C@H]1Cc2c(ccc3c2O[C@@H]2COc4cc(OC)c(OC)cc4[C@@H]2C3=O)O1`, the Potency is 0.282 µM (active).
Turning to `CC(=O)Nc1cc([As](=O)(O)O)ccc1O`, the “activity change, negative = cytotoxicity” value is 14.5%.
For `CCCC1CCCCN1` (centres undefined), the “activity change, negative = cytotoxicity” value was -3.83%.
In the case of `CNC(=O)c1ccc(N2C(=S)N(c3ccc(C#N)c(C(F)(F)F)c3)C(=O)C23CCC3)cc1F`, the “activity change, negative = cytotoxicity” value is -2.46%.
On to `C[C@]12CC[C@H]3[C@@H](CCC4=CC(=O)CC[C@@H]43)[C@@H]1CC[C@@H]2OC(=O)CCc1ccccc1`, for which the “activity change, negative = cytotoxicity” value is -1.31%.
As to `N[C@@H]1C[C@H]1c1ccccc1`, the “activity change, negative = cytotoxicity” value was 11.5%.
Take `CC1NCCOC1c1ccccc1` (centres undefined): the “activity change, negative = cytotoxicity” value was 12%.
With `Oc1ccc(Cl)cc1Cc1ccccc1`, the “activity change, negative = cytotoxicity” value is -1.68%.
Regarding `N[C@@H](Cc1ccc(N(CCCl)CCCl)cc1)C(=O)O`, the “activity change, negative = cytotoxicity” value is -18.2%.
`COc1ccc(Cc2nccc3cc(OC)c(OC)cc23)cc1OC`: the Potency was 25.1 µM (active).
Consider `CC[N+]1(C)CCCC(OC(=O)C(O)(c2ccccc2)c2ccccc2)C1` (centres undefined), for which the “activity change, negative = cytotoxicity” value was 9.86%.
Regarding `Clc1cccc(N2CCNCC2)c1`, the “activity change, negative = cytotoxicity” value is 1.51%.
The same measure, in the same setting: the value for `CN(C)CCc1ccc(O)cc1` was 12.3%.

For a further assay, the system named is Tov-21-G. The assay is described as above. Conditions: Gynecologic cancer cell panel viability, ATPlite luminescence, 48 h; series mostly up to 57.5 µM; activity change, negative = cytotoxicity: at the top concentration. An outline of the steps:
as §1
With `CN1C[C@H](CNC(=O)OCc2ccccc2)C[C@@H]2c3cccc4c3c(cn4C)C[C@H]21`, the “activity change, negative = cytotoxicity” value was -5.94%.
With `COc1ccc(C(=O)c2c(C)n(CCN3CCOCC3)c3ccccc23)cc1`, the “activity change, negative = cytotoxicity” value was -3.16%.
As to `c1ccc2c(c1)OCC(C1=NCCN1)O2` (centres undefined), the Potency was 15.8 µM (active).
`CCOC(=O)C1(c2ccccc2)CCN(CCC(C#N)(c2ccccc2)c2ccccc2)CC1`: the “activity change, negative = cytotoxicity” value is 2.28%.
For `Clc1ccc(CCC(Cn2ccnc2)Sc2c(Cl)cccc2Cl)cc1` (centres undefined), the “activity change, negative = cytotoxicity” value is -0.883%.
As to `c1ccc(C2CC2)c(OCC2=NCCN2)c1`, the “activity change, negative = cytotoxicity” value was -0.751%.
Turning to `CCC(=O)C(CC(C)N(C)C)(c1ccccc1)c1ccccc1` (centres undefined), the “activity change, negative = cytotoxicity” value is 3.43% [at 116 µM].
The same measure, in the same setting: for `CC[C@@H](CO)NC(=O)[C@@H]1C=C2c3cccc4[nH]cc(c34)C[C@H]2N(C)C1` the value was 6.24%.
Take `COc1ccc2c(c1OC)CN1CCc3cc4c(cc3C1C2)OCO4` (centres undefined): the “activity change, negative = cytotoxicity” value is 10.4%.
Same read-out and setting: the value for `CC(C)CC(N(C)C)C1(c2ccc(Cl)cc2)CCC1` (centres undefined) was -0.138%; that for `C[C@]12CCC(=O)C(O)=C1CC[C@@H]1[C@@H]2CC[C@]2(C)C(=O)CC[C@@H]12` was -1.14%.
Turning to `C=C(C)[C@H]1Cc2c(ccc3c2O[C@@H]2COc4cc(OC)c(OC)cc4[C@@H]2C3=O)O1`, the Potency is 3.98 µM (active).
As for `CNC(=O)N1N=C(c2ccc(N)cc2)c2cc3c(cc2CC1C)OCO3` (centres undefined), the “activity change, negative = cytotoxicity” value is -9.98%.
The same measure, in the same setting: the value for `CC(=O)Nc1cc([As](=O)(O)O)ccc1O` was -8.53%; that for `CCCC1CCCCN1` (centres undefined) was 3.63%.
For `CNC(=O)c1ccc(N2C(=S)N(c3ccc(C#N)c(C(F)(F)F)c3)C(=O)C23CCC3)cc1F`, the “activity change, negative = cytotoxicity” value is 0.659%.
With `Cc1cc(SCc2sc(-c3ccc(C(F)(F)F)c(F)c3)nc2C)ccc1OCC(=O)O`, the “activity change, negative = cytotoxicity” value is 0.74%.
Regarding `CC(C)=CCOc1c2occc2cc2ccc(=O)oc12`, the “activity change, negative = cytotoxicity” value is -7.04%.
On the same count and under the same terms, the value for `C[C@]12CC[C@H]3[C@@H](CCC4=CC(=O)CC[C@@H]43)[C@@H]1CC[C@@H]2OC(=O)CCc1ccccc1` was 0.132%; that for `N[C@@H]1C[C@H]1c1ccccc1` was -1.79%.
As for `O=c1[nH]c2ccccc2n1C1CCN(CCCC(c2ccc(F)cc2)c2ccc(F)cc2)CC1`, the Potency result is “inactive”.
For the molecule `CC1NCCOC1c1ccccc1` (centres undefined), the “activity change, negative = cytotoxicity” value was 1.54%.
Take `Oc1ccc(Cl)cc1Cc1ccccc1`: the Potency result is “inactive”.
As for `N[C@@H](Cc1ccc(N(CCCl)CCCl)cc1)C(=O)O`, the “activity change, negative = cytotoxicity” value was -13.8%.
`COc1ccc(Cc2nccc3cc(OC)c(OC)cc23)cc1OC`: the “activity change, negative = cytotoxicity” value was -24.1%.
For the molecule `CCC(COC(=O)c1cc(OC)c(OC)c(OC)c1)(c1ccccc1)N(C)C` (centres undefined), the “activity change, negative = cytotoxicity” value is -17.1%.
Same read-out and setting: the value for `CC[N+]1(C)CCCC(OC(=O)C(O)(c2ccccc2)c2ccccc2)C1` (centres undefined) was 1.26%.
As to `Clc1cccc(N2CCNCC2)c1`, the “activity change, negative = cytotoxicity” value was 1.76%.
Consider `CN(C)CCc1ccc(O)cc1`, for which the “activity change, negative = cytotoxicity” value is 9.86%.

The values above are taken from PubChem BioAssay (NCATS).
